Test results from ChEMBL document CHEMBL1961873, “Compounds: GSK PKIS; Assays: Nanosyn kinase panel” (2012).

Legend:
[1] = target: Protein kinase C gamma type (Homo sapiens) (UniProt P05129); details: at 1 µM;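 further: each value is an averaged percent inhibition of the enzyme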
[2] = target: T1, Protein kinase C iota type (Homo sapiens) (UniProt P41743); details: at 0.1 µM
T1 sequence (whole entry): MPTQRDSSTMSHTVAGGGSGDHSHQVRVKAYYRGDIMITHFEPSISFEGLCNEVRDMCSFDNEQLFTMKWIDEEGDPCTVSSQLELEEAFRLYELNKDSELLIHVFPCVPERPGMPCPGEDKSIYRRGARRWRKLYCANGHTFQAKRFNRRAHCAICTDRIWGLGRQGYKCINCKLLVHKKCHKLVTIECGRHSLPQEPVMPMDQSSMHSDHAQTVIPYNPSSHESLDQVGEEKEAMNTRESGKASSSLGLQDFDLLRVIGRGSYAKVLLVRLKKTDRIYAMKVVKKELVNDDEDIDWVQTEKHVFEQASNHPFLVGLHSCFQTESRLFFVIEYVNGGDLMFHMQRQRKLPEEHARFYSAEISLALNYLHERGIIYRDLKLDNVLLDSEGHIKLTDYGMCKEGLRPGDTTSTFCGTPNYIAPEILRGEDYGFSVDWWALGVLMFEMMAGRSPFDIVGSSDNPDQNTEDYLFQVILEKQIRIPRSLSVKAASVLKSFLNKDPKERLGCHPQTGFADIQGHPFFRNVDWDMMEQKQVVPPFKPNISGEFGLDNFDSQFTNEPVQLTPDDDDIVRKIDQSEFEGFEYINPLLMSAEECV

[3] = target: T1, Protein kinase C iota type (Homo sapiens); details: at 1 µM
[4] = target: Protein kinase C theta type (Homo sapiens) (UniProt Q04759); details: at 0.1 µM
Protein kinase C theta type (Homo sapiens), sequence (Q04759 whole entry, looked up): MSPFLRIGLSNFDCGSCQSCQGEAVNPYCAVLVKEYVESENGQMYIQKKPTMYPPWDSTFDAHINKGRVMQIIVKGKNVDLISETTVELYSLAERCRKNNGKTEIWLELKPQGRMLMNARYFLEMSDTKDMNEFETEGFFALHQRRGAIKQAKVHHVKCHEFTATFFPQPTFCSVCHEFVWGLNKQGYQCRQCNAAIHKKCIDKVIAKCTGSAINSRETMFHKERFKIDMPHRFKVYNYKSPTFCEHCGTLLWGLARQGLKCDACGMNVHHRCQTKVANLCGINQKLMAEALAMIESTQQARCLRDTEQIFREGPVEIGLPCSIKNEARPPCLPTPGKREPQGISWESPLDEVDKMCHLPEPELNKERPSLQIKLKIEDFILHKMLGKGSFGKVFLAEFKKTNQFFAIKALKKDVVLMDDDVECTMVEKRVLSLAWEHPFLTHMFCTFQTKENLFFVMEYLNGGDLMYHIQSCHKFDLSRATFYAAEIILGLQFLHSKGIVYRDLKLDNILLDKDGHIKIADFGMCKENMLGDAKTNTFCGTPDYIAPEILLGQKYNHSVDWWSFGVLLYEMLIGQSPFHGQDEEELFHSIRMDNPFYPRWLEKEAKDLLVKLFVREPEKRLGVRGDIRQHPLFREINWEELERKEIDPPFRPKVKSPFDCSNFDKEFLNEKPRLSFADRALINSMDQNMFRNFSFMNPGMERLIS

[5] = target: Protein kinase C theta type (Homo sapiens) (UniProt Q04759); details: at 1 µM
[6] = target: Protein kinase C beta type (Homo sapiens) (UniProt P05771); details: at 0.1 µM
Protein kinase C beta type (Homo sapiens), sequence (P05771 2-671 limits assumed): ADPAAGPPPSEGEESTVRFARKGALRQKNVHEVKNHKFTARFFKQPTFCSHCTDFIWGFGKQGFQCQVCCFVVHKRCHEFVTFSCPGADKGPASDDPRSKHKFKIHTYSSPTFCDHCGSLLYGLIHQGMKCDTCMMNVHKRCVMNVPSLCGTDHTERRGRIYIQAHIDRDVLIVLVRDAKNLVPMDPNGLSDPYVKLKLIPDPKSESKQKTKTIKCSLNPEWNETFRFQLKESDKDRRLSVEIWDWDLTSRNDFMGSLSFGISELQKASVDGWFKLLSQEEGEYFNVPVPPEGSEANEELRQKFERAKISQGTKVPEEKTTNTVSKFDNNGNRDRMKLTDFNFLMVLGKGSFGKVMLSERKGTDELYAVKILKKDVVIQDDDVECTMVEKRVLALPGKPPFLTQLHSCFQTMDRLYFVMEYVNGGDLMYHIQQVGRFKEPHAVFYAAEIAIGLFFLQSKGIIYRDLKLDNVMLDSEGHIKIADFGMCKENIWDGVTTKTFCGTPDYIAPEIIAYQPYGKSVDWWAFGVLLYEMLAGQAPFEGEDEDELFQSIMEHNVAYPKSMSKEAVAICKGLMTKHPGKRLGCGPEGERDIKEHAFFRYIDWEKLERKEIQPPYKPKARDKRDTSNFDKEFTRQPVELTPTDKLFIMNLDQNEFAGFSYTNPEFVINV

[7] = target: Protein kinase C beta type (Homo sapiens) (UniProt P05771); details: at 1 µM
[8] = target: T2, Serine/threonine-protein kinase D1 (Homo sapiens) (UniProt Q15139); details: at 0.1 µM
T2 sequence (whole entry): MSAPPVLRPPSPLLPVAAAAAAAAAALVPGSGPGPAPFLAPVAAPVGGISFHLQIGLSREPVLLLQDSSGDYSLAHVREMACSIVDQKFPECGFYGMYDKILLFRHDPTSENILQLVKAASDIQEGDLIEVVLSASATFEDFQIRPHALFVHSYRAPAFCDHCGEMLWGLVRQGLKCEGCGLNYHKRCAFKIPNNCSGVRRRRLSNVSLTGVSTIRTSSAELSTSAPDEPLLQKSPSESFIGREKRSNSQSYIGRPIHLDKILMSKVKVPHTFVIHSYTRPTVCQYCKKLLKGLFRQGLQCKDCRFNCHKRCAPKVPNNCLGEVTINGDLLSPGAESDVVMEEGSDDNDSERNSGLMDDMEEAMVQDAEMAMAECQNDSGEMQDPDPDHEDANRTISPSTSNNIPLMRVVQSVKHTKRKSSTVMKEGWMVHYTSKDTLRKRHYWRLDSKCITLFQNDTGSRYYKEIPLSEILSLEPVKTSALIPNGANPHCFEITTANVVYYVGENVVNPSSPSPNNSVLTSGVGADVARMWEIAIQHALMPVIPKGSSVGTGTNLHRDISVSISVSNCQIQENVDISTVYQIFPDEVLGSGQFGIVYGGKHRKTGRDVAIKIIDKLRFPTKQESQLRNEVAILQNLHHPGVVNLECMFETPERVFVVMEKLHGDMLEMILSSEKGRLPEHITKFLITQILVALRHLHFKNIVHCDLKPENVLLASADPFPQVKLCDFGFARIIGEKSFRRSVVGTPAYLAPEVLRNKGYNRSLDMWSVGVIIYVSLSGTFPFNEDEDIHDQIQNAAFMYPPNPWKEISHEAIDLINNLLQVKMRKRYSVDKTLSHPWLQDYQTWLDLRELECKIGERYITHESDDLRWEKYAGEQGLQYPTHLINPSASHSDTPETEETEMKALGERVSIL

[9] = target: T2, Serine/threonine-protein kinase D1 (Homo sapiens); details: at 1 µM
[10] = target: T3, Serine/threonine-protein kinase D2 (Homo sapiens) (UniProt Q9BZL6); details: at 0.1 µM;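 further: reported percent inhibition values are means, part of the GSK PKIS kinase panel screen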
T3 sequence (whole entry): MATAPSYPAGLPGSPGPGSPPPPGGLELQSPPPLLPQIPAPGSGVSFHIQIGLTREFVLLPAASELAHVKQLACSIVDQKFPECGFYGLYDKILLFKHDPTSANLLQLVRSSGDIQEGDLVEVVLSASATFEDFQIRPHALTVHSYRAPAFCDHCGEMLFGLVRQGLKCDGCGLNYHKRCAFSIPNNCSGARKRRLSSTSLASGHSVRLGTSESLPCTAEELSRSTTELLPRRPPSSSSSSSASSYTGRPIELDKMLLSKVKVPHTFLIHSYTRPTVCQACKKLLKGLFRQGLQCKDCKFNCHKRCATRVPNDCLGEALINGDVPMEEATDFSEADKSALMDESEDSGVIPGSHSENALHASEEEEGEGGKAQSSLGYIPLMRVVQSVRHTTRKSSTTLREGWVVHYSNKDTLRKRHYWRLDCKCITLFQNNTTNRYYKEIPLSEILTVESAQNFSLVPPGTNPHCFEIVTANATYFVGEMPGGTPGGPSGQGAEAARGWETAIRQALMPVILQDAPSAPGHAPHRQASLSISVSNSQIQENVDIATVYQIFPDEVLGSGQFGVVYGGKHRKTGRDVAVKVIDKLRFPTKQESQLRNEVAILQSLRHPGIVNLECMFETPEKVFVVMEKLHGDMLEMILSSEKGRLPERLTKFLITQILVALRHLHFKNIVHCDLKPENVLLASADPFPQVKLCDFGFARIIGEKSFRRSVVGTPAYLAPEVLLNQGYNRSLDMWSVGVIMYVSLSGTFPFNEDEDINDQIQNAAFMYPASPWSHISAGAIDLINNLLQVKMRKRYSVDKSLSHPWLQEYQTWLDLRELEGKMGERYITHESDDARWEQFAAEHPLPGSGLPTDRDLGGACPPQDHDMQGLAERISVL

SMILES | inhibition [1] | inhibition [2] | inhibition [3] | inhibition [4] | inhibition [5] | inhibition [6] | inhibition [7] | inhibition [8] | inhibition [9] | inhibition [10]
Cc1ccc(NC(=O)c2ccoc2)cc1-c1ccc(C(=O)NCC2CC2)cc1 | -0.41% | 1.53% | -0.02% | 0.79% | 0.76% | -0.21% | 0.92% | 3.2% | 2.32% | 2.39%
O=C1Nc2ccccc2/C1=C/Nc1ccc(-n2cncn2)cc1 | 2.93% | 2.78% | 2.15% | 2.93% | 4.7% | 1.94% | 4.54% | 5.12% | 7.88% | 6.14%
C#Cc1cccc(Nc2ncnc3ccc(OCCCCNCCS(C)(=O)=O)cc23)c1 | 7.74% | 2.69% | 1.19% | 3.71% | 5.27% | 1.93% | 6.61% | 2.59% | 25% | 4.1%
COc1ccc2cc(-c3c(-c4ccncc4)nc(-c4ccc([S+](C)[O-])cc4C)n3C)ccc2c1 (stereo not given) | -0.38% | 0.41% | -0.63% | -1.05% | -1.26% | 0.04% | 5.01% | -0.67% | -0.16% | -0.62%
COc1cc2ncn(-c3cc(OCc4ccccc4C(F)(F)F)c(C(C)=O)s3)c2cc1OC | 0.33% | 0.95% | 1.41% | 1.39% | 0.74% | 0.72% | 0.23% | 3.39% | 5.09% | 2.5%
COc1ccc2cc(-c3c(-c4ccncc4)nc(-c4ccc(S(C)(=O)=O)cc4C)n3C)ccc2c1 | 7.85% | 3.93% | 3.45% | 2.19% | 5.03% | 3.45% | 9.63% | 4.08% | 4.53% | 4.88%
CNC(=O)c1cncc(/C=C/c2c(C)cccc2C)c1 | 0.78% | -1.41% | -1.56% | -0.68% | 0.76% | -0.12% | 1.01% | -2.84% | -2.47% | -2.56%
FC(F)(F)c1cccc(Nc2nccc(-c3cnn4nc(-c5ccccc5)ccc34)n2)c1 | 1.78% | 0.68% | 0.06% | 1.79% | 2.39% | 1.28% | 1.35% | 2.1% | 3.92% | 1.86%
COc1cc(C)c(N(C)C(=O)CN(C)C)cc1Nc1nc(Nc2cccc(F)c2C(N)=O)c2cc[nH]c2n1 | 0.07% | 0.9% | 1.43% | -0.27% | -0.14% | 0.9% | 0.92% | -1.96% | -0.45% | -2.04%
COc1cc2ncn(-c3cc(OCCc4ccccc4)c(C(N)=O)s3)c2cc1OC | 1.47% | 1.14% | 1.71% | 0.51% | -0.63% | 0.9% | 1.22% | 2.65% | 5.06% | 3.79%
C/C(Nc1ccc(S(N)(=O)=O)cc1)=C1/C(=O)Nc2ccccc21 | 2.57% | -0.37% | 0.02% | -0.23% | 3.24% | -0.77% | 1.28% | 0.51% | 15.9% | 0.69%
CCc1ccc(Oc2nccc(-c3c(-c4ccc(F)cc4)ncn3C3CCNCC3)n2)cc1 | 10.9% | 0.16% | 1.79% | 4% | 8.13% | 2.37% | 9.56% | 3.88% | 13% | 4.63%
COc1cc(Nc2ncc3c(C)nc(-c4cccc(Oc5ccccc5)c4)n3n2)cc(OC)c1OC | 2.12% | 0.93% | 1.81% | 0.31% | -0.72% | 0.53% | 0.55% | 1.42% | 2.93% | 1.26%
O=C(NCC1CC1)c1ccc(-c2cccc(C(=O)NC3CC3)c2)cc1 | -1.2% | 2.21% | 3.55% | 1.24% | -0.68% | 0.69% | -1.18% | 1.97% | 2.45% | 2.36%
Fc1ccc(-c2ncn(CCCN3CCOCC3)c2-c2ccncc2)cc1 | 0.34% | 0.16% | 0.41% | -0.92% | -2.08% | 0.1% | 0.17% | 1.04% | 2.24% | 2.15%
CCc1cccc(CC)c1/C=C/c1cncc(C(=O)NC)c1 | 2.81% | 2.1% | 3.47% | 1.41% | -0.25% | 0.14% | -0.35% | 2.52% | 6.44% | 3.28%
Fc1ccc(-c2ncn(C3CCNCC3)c2-c2ccnc(Oc3ccc(Oc4ccccc4)cc3)n2)cc1 | 4.82% | 1.22% | 2.19% | 1.9% | 3.54% | 2.63% | 12.4% | 5.08% | 8.65% | 4.63%
